High-throughput results (PubChem)
Sampled rows, rich in hits. Any-hit rate of the full collection: about 2.4%.
SENP8 block-1: blocks human SENP8 cleavage of Nedd8 substrate; Q96LD8; recombinant SENP8, Nedd8 substrate fluorescence; inhibition, % at 20 µM; hit rate 0.64% among 360,000; AID 602440; in the data active = inhibition mostly above about 40%, no sharp cut-off; inactive = mostly below about 27%
SENP8 block-2: blocks the human protease SENP8; purified SENP8, Z-RLRGG-aminoluciferin cleavage, luminescence; inhibition, % at 10 µM; hit rate 1.2% among 330,000; AID 2540; in the data active = inhibition above about 50%
SENP7 inh: inhibitors of human SENP7 protease; inhibition, % at 5 µM; Q9BQF6; hit rate 1.5% among 330,000; recombinant SENP7, Z-RLRGG-aminoluciferin luminescence, 40 min;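 active = inhibition above about 50% at the single test dose, limit read from the data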;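 note: plate controls were DMSO with enzyme for no effect and no enzyme buffer wells for full effect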
Platelet DG rel: platelet dense granule release activity | human platelet-rich plasma, SFLLRN dense granule ATP release, luminescence | inhibition, %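 (compounds screened at 7.5 µM in platelet-rich plasma)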 | hit rate 0.22% among 300,000 | AID 1663;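 active = mean replicate score, as percent of positive control, at or above 50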
SENP6 block: blocks the human protease SENP6 | Q9GZR1 | Recombinant SENP6 catalytic domain, aminoluciferin luminescence | inhibition, % at 10 µM | hit rate 1.8% among 330,000;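 active = inhibition above about 50% at the single tested dose, limit read from the data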;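 note: plate controls were DMSO wells with enzyme for no effect and DMSO wells lacking enzyme for full effect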
Target sequence (Q9GZR1 628-1112 limits assumed): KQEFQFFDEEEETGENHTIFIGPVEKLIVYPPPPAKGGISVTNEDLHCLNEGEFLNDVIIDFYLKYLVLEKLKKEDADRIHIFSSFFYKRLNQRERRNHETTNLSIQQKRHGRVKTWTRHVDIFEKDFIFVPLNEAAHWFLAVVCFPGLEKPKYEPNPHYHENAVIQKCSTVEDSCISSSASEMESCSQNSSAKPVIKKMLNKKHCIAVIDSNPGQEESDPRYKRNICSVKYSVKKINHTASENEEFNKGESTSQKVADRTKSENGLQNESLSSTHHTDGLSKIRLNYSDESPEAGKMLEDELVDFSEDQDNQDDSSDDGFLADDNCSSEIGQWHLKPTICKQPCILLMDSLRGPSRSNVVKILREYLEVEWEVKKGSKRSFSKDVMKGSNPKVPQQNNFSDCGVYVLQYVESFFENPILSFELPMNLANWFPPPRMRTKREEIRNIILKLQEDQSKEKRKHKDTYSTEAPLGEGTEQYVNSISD
* = called active by the depositor; x = no result given.

SMILES	SENP8 block-1	SENP8 block-2	SENP7 inh	Platelet DG rel	SENP6 block
Cc1ccc(/C=C2\SC(=S)N(CCC(=O)NNS(=O)(=O)c3ccccc3)C2=O)cc1	59.2*	4.4	-3.5	4.5	-2.6
Nc1cc(C(=O)OCC(=O)NCCNC(=O)COC(=O)c2ccc(Cl)c(N)c2)ccc1Cl	-324.8	2.9	-6.9	-38.9	-1.7
Cc1onc(-c2ccccc2)c1C(=O)Nc1nc2c(s1)CCCC2	-13.3	-8.9	-1.2	-0.5	-14.1
Cc1ccc(-n2nc3c(c2NC(=O)C(C)C)CS(=O)(=O)C3)cc1	-6.4	-5.9	7.8	4.0	-5.0
O=S(=O)(Nc1ccc(-c2nc3cccnc3s2)cc1)c1cc(F)ccc1F	-443.0	24.1	-2.6	-4.8	58.8*
O=C(OCc1nnc(-c2cccs2)o1)C1=NN(c2ccccc2)C(=O)CC1	-46.8	1.3	-3.1	x	-5.9
COc1ccc(N=Nc2nc3ccc(Br)cc3n2C)cc1	64.3*	x	x	10.6	x
COc1ccc(CCNC(=O)c2cc(S(=O)(=O)N3CCOCC3)cn2C)cc1OC	0.3	-8.1	-12.4	50.8*	-24.7
Oc1ccc(Br)cc1/C=N/N1CCCCC1	14.6	84.5*	53.3*	-8.3	94.3*
N/C(=N\OC(=O)c1cccc(Br)c1)c1ccccn1	2.9	86.5*	98.4*	-7.9	96.0*
C/C(=N/NC(=O)c1cccs1)c1cccc(N)c1	5.1	-5.2	-5.1	-1.3	-25.9
CC(=O)NC1=C(NC2CCS(=O)(=O)C2)C(=O)c2ccccc2C1=O (configuration not stated)	45.8*	5.6	14.1	3.9	18.2
CC(=NNc1ccc([N+](=O)[O-])cn1)c1ccc(N)cc1	58.1*	x	x	x	x
N#Cc1ccccc1NC(=O)COC(=O)c1ccc2c(c1)OCCO2	22.2	-5.3	3.5	0.1	16.2
S=C1Cc2ccccc2N1	44.6*	x	x	-1.9	x
O=C1NC[C@H](CC2CCCCC2)N(CCc2cccc(F)c2)C1=O	24.1	2.1	1.7	3.5	0.1
Cc1ccc(NC(=O)C(=O)Nc2ccc(C)cn2)nc1	12.5	6.2	0.5	-1.5	-19.5
O=C(NCc1cccs1)C1C(=O)Nc2ccccc2C(=O)N1Cc1ccccc1 (configuration not stated)	-35.8	x	x	x	x
COc1cc(S(=O)(=O)Nc2ccc(C)cc2)ccc1N=Cc1c(C)[nH]n(-c2ccccc2)c1=O	45.9*	-7.2	6.3	0.9	4.0
Cc1cccc(NC(=O)c2ccoc2C)n1	-5.2	5.2	31.3	5.4	38.7
CCN(CC)c1ccc(/C=C/c2nc3ccccc3s2)cc1	x	94.1*	94.6*	17.9	86.2*
CC(=O)c1ccc(N(C(=O)CNC(=O)c2ccco2)C(C(=O)NC2CCCC2)c2cccnc2)cc1 (configuration not stated)	-0.7	1.9	10.5	1.6	-18.6
Oc1ccc(/C=N/Nc2nccnc2Cl)c(O)c1	-122.1	96.4*	100.5*	135.3*	95.9*
C=CCN1C(=O)/C(=C\C=C2\N(C)c3ccccc3C2(C)C)SC1=S	55.5*	-4.2	7.6	6.7	11.7
C#CCOc1ccc(/C=C2/C(=O)N(c3ccc(S(N)(=O)=O)cc3)N=C2C)cc1OC	62.9*	x	x	x	x
SMILES	SENP8 block-1	SENP8 block-2	SENP7 inh	Platelet DG rel	SENP6 block
O=C(Nc1ccc2c(c1)OCO2)C1CC(=O)N(c2cccc(Cl)c2)C1 (configuration not stated)	-0.9	5.4	2.0	-1.8	4.3
CN(C)c1cccc(C(=O)OCCCC(=O)c2ccc(F)cc2)c1	-237.6	6.1	2.5	x	6.2
CCCNc1cc(=S)nc(N)[nH]1	21.4	6.4	0.1	3.4	-7.6
CCSc1nnc(NC(=O)c2ccccn2)s1	7.9	18.2	60.4*	0.7	60.1*
Cc1ccc(C(=O)NNC(=O)C(NC(=O)c2cccc(C)c2)C(C)C)cc1 (configuration not stated)	9.5	6.6	-1.4	x	6.2
O=C(COC(=O)c1ccc(S(=O)(=O)N2CCCC2)cc1)NCc1ccco1	9.2	1.8	1.0	1.5	11.8
O=C(COc1ccccc1F)N/N=C1\CCCc2ccccc21	11.6	37.4	38.8	4.6	56.8*
O=C(c1cc(-c2ccccc2O)on1)N1CCCCCC1	7.2	10.5	-8.2	3.4	5.2
CC1(C)CC(N2CCC(=O)N(C3CC(C)(C)NC(C)(C)C3)C2)CC(C)(C)N1	29.9	-5.8	4.0	5.3	1.6
Cc1nc2c(nc1C)C(=O)c1ccccc1C2=O	64.9*	x	x	x	x
C/C(=N\NC(=O)c1ccccc1O)c1ccc(NC(=O)c2ccccc2)cc1	-138.5	2.6	-10.3	x	5.1
Oc1ccc2ccccc2c1N=Nc1ccccn1	41.4*	15.0	-4.7	-3.6	22.6
O=C(Cn1cccc1)N1CCN(c2ccc(F)cc2)CC1	7.6	4.7	-2.2	56.0*	-10.5
